The list is not random: actives were taken first. Their share in the collection is about 4.1%.
GDH-TPI counter-1 = GDH-TPI coupled enzyme inhibition counter-screen; GDH-TPI coupled enzyme counterscreen, NADH absorbance; inhibition, % at 4.8 µM; hit rate 1.2% among 360,000; AID 588335; in the data active = inhibition above about 30%;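 also: 0% = DMSO wells and 100% = wells lacking the enzyme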
RecA intein inh = Mtb RecA intein splicing inhibition; P9WHJ3; cell-free RecA intein splicing, fluorescence; inhibition, % (concentration not given with the values); hit rate 0.75% among 290,000; AID 2221; in the data active = inhibition above about 30%;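 also: 0% = vehicle wells and 100% = reference inhibitor control wells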
Mtb FBA inh = Mtb fructose-bisphosphate aldolase inhibition; P9WQA3; inhibition, % at 1 µM; AID 588726; hit rate 2.3% among 360,000; purified M. tuberculosis FBA, fluorescence read-out;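 also: 0% = vehicle and 100% = reference inhibitor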
Target sequence (P9WQA3 whole entry, looked up): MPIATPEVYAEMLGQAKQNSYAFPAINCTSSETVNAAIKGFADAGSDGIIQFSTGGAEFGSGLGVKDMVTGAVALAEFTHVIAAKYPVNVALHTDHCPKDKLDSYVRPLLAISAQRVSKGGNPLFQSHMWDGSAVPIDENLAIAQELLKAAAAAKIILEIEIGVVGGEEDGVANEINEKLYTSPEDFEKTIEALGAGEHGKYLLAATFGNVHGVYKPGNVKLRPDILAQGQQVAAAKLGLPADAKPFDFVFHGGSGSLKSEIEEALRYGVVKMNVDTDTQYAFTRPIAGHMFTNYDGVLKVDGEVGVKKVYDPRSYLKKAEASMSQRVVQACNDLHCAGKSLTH
Mtb UGM inh = inhibitors of M. tuberculosis UDP-galactopyranose mutase. purified UGM, fluorescence polarization probe displacement. inhibition, % at 10 µM. hit rate 0.06% among 320,000; in the data active = inhibition above about 10%, passing the limit was not always enough
Rv3671c inh = inhibitors of M. tuberculosis serine protease Rv3671c | P9WHR9 | inhibition, % at 5.96 µM | hit rate 0.048% among 320,000 | AID 2606; in the data active = inhibition above about 38%;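 also: extracellular domain of Rv3671c used as enzyme; 0% = enzyme with DMSO and 100% = no enzyme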
Vc quorum ag = quorum light induction in luxS cqsA deficient V. cholerae. hit rate 0.16% among 350,000. V. cholerae BH1578 lux reporter, luminescence, 6 h. activation, % at 18.7 µM; in the data active = activation mostly above about 9.7%, no sharp cut-off
GFP chromophore = counter-screen GFP chromophore formation inhibition | shares compounds with RecA intein inh | cell-free GFP chromophore formation, fluorescence | EC50, µM | hit rate 83% among 2,100; call rule not given here
Rv3671c cf = Rv3671c protease inhibition, confirmation; shares compounds with Rv3671c inh; inhibition, % at 5.96 µM; hit rate 40% among 140; AID 2761; in the data active = inhibition above about 38%
Mtb FBA inh conf = confirmation of M. tuberculosis fructose-bisphosphate aldolase inhibitors; shares compounds with Mtb FBA inh; AID 651616; hit rate 78% among 5,600; purified M. tuberculosis FBA, fluorescence read-out; inhibition, % at 1 µM;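 also: 0% = vehicle wells and 100% = reference inhibitor wells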
GDH-TPI counter-2 = counter-screen for M. tuberculosis FBA inhibitors: GDH-TPI coupled enzyme inhibition. shares compounds with Mtb FBA inh. GDH-TPI coupled enzyme counterscreen, fluorescence. inhibition, % at 1 µM. hit rate 81% among 5,600. AID 652141; in the data active = inhibition above about 10%
GDH-TPI dose = counter-screen for M. tuberculosis FBA inhibitors: GDH-TPI dose response | hit rate 79% among 170 | shares compounds with Mtb FBA inh | GDH-TPI coupled enzyme assay, fluorescence, artifact counterscreen | IC50, µM; call rule not given here
Numbers without * were called inactive. Rule as the data show it, unless noted: active = inhibition above about 27%; inactive = the rest.

Results for O=C(NCc1ccco1)c1cccc(Nc2nc3ccc(Br)cc3[nH]2)c1 ?
GDH-TPI counter-1: -3; RecA intein inh: 25; Mtb FBA inh: 3; Mtb UGM inh: 0; Rv3671c inh: 40*; Vc quorum ag: inactive; Rv3671c cf: 44*

How did COc1ccc(-c2ccc(C(=O)Nc3cc(OC)c(OC)c(OC)c3)c3occc23)c(C)c1 do in these assays?
GDH-TPI counter-1: 15; Mtb FBA inh: 2; Vc quorum ag: -6

How did Cc1cc(C2C(C#N)=C(N)SC(N)=C2C#N)c(C)s1 do in these assays?
GDH-TPI counter-1: 11; RecA intein inh: 0; Mtb FBA inh: 5; Mtb UGM inh: 0; Rv3671c inh: -14; Vc quorum ag: 0

How did O=c1[nH]c(=S)[nH]cc1Oc1ccc(Br)cc1Br do in these assays?
GDH-TPI counter-1: 16; Mtb FBA inh: 1; Vc quorum ag: inactive

Results for Clc1ccc(/C=N/Nc2ncnc3nc[nH]c23)cc1 ?
GDH-TPI counter-1: 20; RecA intein inh: -2; Mtb FBA inh: -2; Mtb UGM inh: 2; Rv3671c inh: -3; Vc quorum ag: -2

How did C=C1c2cccc(O)c2C(O)=C2C(=O)[C@]3(O)C(O)=C(C(N)=O)C(=O)[C@@H](N(C)C)[C@@H]3[C@@H](O)[C@H]12 do in these assays?
GDH-TPI counter-1: 13; RecA intein inh: -10; Mtb FBA inh: 0; Mtb UGM inh: 6; Rv3671c inh: 50*; Vc quorum ag: -1; Rv3671c cf: 3

How did CCOC1=C2[C@H](c3ccc(Cl)cc3)N(S(=O)(=O)c3ccc(C)cc3)C[C@H]2n2c(=O)n(-c3ccccc3)c(=O)n2C1 do in these assays?
Mtb FBA inh: -3

Results for Cn1c(-c2ccccc2)c(C(=O)CC#N)c2ccccc21 ?
GDH-TPI counter-1: -2; RecA intein inh: -1; Mtb FBA inh: 3; Mtb UGM inh: -4; Rv3671c inh: -1; Vc quorum ag: 2

What do the screens show for `N#CC1(P(=O)(c2ccccc2)c2ccccc2)CCCC1`?
GDH-TPI counter-1: 7; RecA intein inh: 0; Mtb FBA inh: -1; Mtb UGM inh: 1; Rv3671c inh: 81*; Vc quorum ag: inactive; Rv3671c cf: 2

Results for CCc1nc2scc(-c3ccccc3)c2c(=O)n1N ?
GDH-TPI counter-1: -6; RecA intein inh: 0; Mtb FBA inh: 0; Mtb UGM inh: 2; Rv3671c inh: -4; Vc quorum ag: 1

What do the screens show for `CSc1ccccc1NC(=O)c1noc(C)c1[N+](=O)[O-]`?
GDH-TPI counter-1: 3; RecA intein inh: 2; Mtb FBA inh: -2; Mtb UGM inh: 2; Rv3671c inh: 2; Vc quorum ag: -1

Results for CCOc1ccc(C(=O)N/N=C/c2ccc(SC)cc2)cc1 ?
GDH-TPI counter-1: 12; RecA intein inh: 1; Mtb FBA inh: -5; Mtb UGM inh: 0; Rv3671c inh: 2; Vc quorum ag: inactive

What do the screens show for `C=CCn1c(NC(=O)c2ccc(Br)o2)c(S(=O)(=O)c2ccccc2)c2nc3ccccc3nc21`?
GDH-TPI counter-1: 1; RecA intein inh: 46*; Mtb FBA inh: 50*; Mtb UGM inh: 2; Rv3671c inh: -102; Vc quorum ag: 3; GFP chromophore: 31*; Mtb FBA inh conf: 52*; GDH-TPI counter-2: 47*

Results for COc1ccc(NS(=O)(=O)c2ccc(O)c(NS(=O)(=O)c3ccc(NC(C)=O)cc3)c2)cc1 ?
GDH-TPI counter-1: 0; Mtb FBA inh: -1; Mtb UGM inh: 1; Rv3671c inh: -14; Vc quorum ag: 0

Results for CCOC(=O)c1c(NC(=O)c2ccco2)n(C2CCCCC2)c2nc3ccccc3nc12 ?
GDH-TPI counter-1: 15; RecA intein inh: 55*; Mtb FBA inh: 63*; Mtb UGM inh: 1; Rv3671c inh: -32; Vc quorum ag: 0; GFP chromophore: 21*; Mtb FBA inh conf: 14; GDH-TPI counter-2: 9; GDH-TPI dose: 2.9*

Results for Cc1[nH]c2ccccc2c1/C=N/Nc1nc2ccccc2[nH]1 ?
GDH-TPI counter-1: 23; RecA intein inh: 34*; Mtb FBA inh: 1; Mtb UGM inh: 2; Rv3671c inh: 59*; Vc quorum ag: inactive; GFP chromophore: >38; Rv3671c cf: 41*

What do the screens show for `CCOC(=O)NC(=O)/C(C#N)=C\Nc1sccc1C(=O)OC`?
GDH-TPI counter-1: 6; RecA intein inh: 0; Mtb FBA inh: -2; Mtb UGM inh: 5; Rv3671c inh: 41*; Vc quorum ag: inactive; Rv3671c cf: 2

What do the screens show for `Cn1c(O)c(/C=N/NC(=O)c2cc3ccccc3cc2O)c2ccccc21`?
GDH-TPI counter-1: 18; RecA intein inh: 0; Mtb FBA inh: -8; Mtb UGM inh: 1; Rv3671c inh: 47*; Vc quorum ag: 1; Rv3671c cf: 22

How did c1ccc(-c2nc3cc4ccccc4cc3[nH]2)nc1 do in these assays?
GDH-TPI counter-1: 16; RecA intein inh: 4; Mtb FBA inh: 6; Mtb UGM inh: 0; Rv3671c inh: 39*; Vc quorum ag: inactive; Rv3671c cf: 44*

How did O=C1C=C(Nc2ccccc2C(=O)O)c2ccccc2C1=O do in these assays?
GDH-TPI counter-1: 12; RecA intein inh: 97*; Mtb FBA inh: 38*; Mtb UGM inh: 2; Rv3671c inh: -71; Vc quorum ag: -1; GFP chromophore: 2.5*; Mtb FBA inh conf: active; GDH-TPI counter-2: 157*

Results for CCC(C(=O)NCCCN1CCCC1=O)n1c2ccccc2c2nc(=O)cc(C)n21 (configuration not stated) ?
GDH-TPI counter-1: 15; RecA intein inh: 19; Mtb FBA inh: 6; Mtb UGM inh: -1; Rv3671c inh: -1; Vc quorum ag: 0

What do the screens show for `COc1cc2nc(Nc3ccc(C)c(Cl)c3)nc(N)c2cc1OC`?
GDH-TPI counter-1: 0; RecA intein inh: 24; Mtb FBA inh: 4; Mtb UGM inh: 4; Rv3671c inh: 74*; Vc quorum ag: inactive; Rv3671c cf: 74*

How did CN1C(=O)NC(c2ccccc2[N+](=O)[O-])C2=C1CCCC2=O (configuration not stated) do in these assays?
GDH-TPI counter-1: 14; RecA intein inh: -19; Mtb FBA inh: 2; Mtb UGM inh: 12*; Rv3671c inh: 74*; Vc quorum ag: 0; Rv3671c cf: 38*
